In PubChem BioAssay (EPA / NIEHS):
The source made the active and inactive calls. Rule for the calls: active = hit-call score of the fitted dose curve at least 0.9, where 1 is the maximum; inactive = score below 0.9.

Key:
Conditions in all cases: mRNA level, 48 h; actives raise or lower the signal
[1] = read-out: Peroxisomal acyl-coenzyme A oxidase 1 (ACOX1) gene, ACOX1 (gene 51); test: LTEA_HepaRG_ACOX1: Life Technologies and Expression Analysis (LTEA) Assay for Peroxisomal acyl-coenzyme A oxidase 1 (ACOX1) gene using HepaRG (AID 2283467)
Procedure, shortened: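 Measured by qRT-PCR against three housekeeping genes: ACOX1 transcript change in human HepaRG cells after 48 h dosing. Concentrations ran up to 100 uM in half-log steps. Curves were fitted bidirectionally relative to 0.5% DMSO.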

[2] = read-out: Alkaline Phosphatase, Placental (ALPP) gene, ALPP (gene 250); test: LTEA_HepaRG_ALPP: Life Technologies and Expression Analysis (LTEA) Assay for Alkaline Phosphatase, Placental (ALPP) gene using HepaRG (AID 2283468)
Procedure, shortened: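 HepaRG, 48 h plating then 48 h dosing, serum-free induction medium, 0.5% DMSO. 8 conc, half-log, max 100 uM, duplicates. Endpoint: ALPP transcript by qRT-PCR, housekeeping-normalized; gain or loss fitted vs DMSO.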

[3] = read-out: Bcl-2 (BAD) gene, BAD (gene 572); test: LTEA_HepaRG_BAD: Life Technologies and Expression Analysis (LTEA) Assay for Bcl-2 (BAD) gene using HepaRG (AID 2283469)
Procedure, shortened: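 BAD transcript change, measured by qRT-PCR against three housekeeping genes and fitted in both directions relative to 0.5% DMSO, after 48 h chemical treatment of human HepaRG liver cells at concentrations up to 100 uM.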

[4] = read-out: Bcl-2 (BAX) gene, BAX (gene 581); test: LTEA_HepaRG_BAX: Life Technologies and Expression Analysis (LTEA) Assay for Bcl-2 (BAX) gene using HepaRG (AID 2283470)
Procedure, shortened: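 Differentiated HepaRG cells exposed 48 h in serum-free induction medium, eight half-log concentrations from 100 uM, in duplicate, 0.5% DMSO vehicle. BAX mRNA by TaqMan qRT-PCR, normalised to ACTB, GAPDH and POLR2A.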

[5] = read-out: adenosine kinase (ADK) gene, ADK (gene 132); test: LTEA_HepaRG_ADK: Life Technologies and Expression Analysis (LTEA) Assay for adenosine kinase (ADK) gene using HepaRG (AID 2283471)
Procedure, shortened: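 HepaRG (human liver), 48 h chemical exposure, 8-pt half-log series, top 100 uM, 0.5% DMSO vehicle. Readout: ADK mRNA by qRT-PCR vs housekeeping genes; bidirectional curve fit relative to DMSO baseline.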

[6] = read-out: Alpha-fetoprotein (AFP) gene, AFP (gene 174); test: LTEA_HepaRG_AFP: Life Technologies and Expression Analysis (LTEA) Assay for Alpha-fetoprotein (AFP) gene using HepaRG (AID 2283472)
Procedure, shortened: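 Differentiated human HepaRG cells exposed 48 h in serum-free induction medium, 8-point half-log series from 100 uM in 0.5% DMSO, duplicate. AFP mRNA by qRT-PCR, normalized to ACTB, GAPDH, POLR2A; bidirectional fit vs DMSO.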

BCL2L11 (gene 10018) = test: LTEA_HepaRG_BCL2L11: Life Technologies and Expression Analysis (LTEA) Assay for Bcl-2 (BCL2L11) gene using HepaRG (AID 2283473)
Procedure, shortened: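 Read-out is BCL2L11 transcript level by qRT-PCR, normalized to three housekeeping genes and fitted bidirectionally against 0.5% DMSO vehicle. HepaRG cells received chemicals for 48 h in serum-free induction medium, 100 uM down in half-log dilutions.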

[7] = read-out: Apolipoprotein A-V (APOA5) gene, APOA5 (gene 116519); test: LTEA_HepaRG_APOA5: Life Technologies and Expression Analysis (LTEA) Assay for Apolipoprotein A-V (APOA5) gene using HepaRG (AID 2283474)
Procedure, shortened: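 Readout is APOA5 transcript level by qRT-PCR on Fluidigm dynamic arrays, normalized to three housekeeping genes. HepaRG cultures received chemicals for 48 h at up to 100 uM (half-log steps, 0.5% DMSO), with gain or loss scored relative to DMSO.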

[8] = read-out: Apoptosis regulator Bcl-2 (Homo sapiens) (UniProt P10415); test: LTEA_HepaRG_BCL2: Life Technologies and Expression Analysis (LTEA) Assay for Bcl-2 gene using HepaRG (AID 2283475)
Procedure, shortened: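 Differentiated human HepaRG cells in serum-free induction medium exposed 48 h, in duplicate, to 8-point half-log series from 100 uM in 0.5% DMSO. BCL2 mRNA by qRT-PCR (TaqMan/Fluidigm), normalized to ACTB, GAPDH, POLR2A; bidirectional fit against DMSO.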

[9] = read-out: Bcl-2 (BID) gene, BID (gene 637); test: LTEA_HepaRG_BID: Life Technologies and Expression Analysis (LTEA) Assay for Bcl-2 (BID) gene using HepaRG (AID 2283476)
Procedure, shortened: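 Gene expression by qRT-PCR in HepaRG cells after 48 h exposure, duplicate wells, eight half-log concentrations topping at 100 uM in 0.5% DMSO. Normalized to ACTB, GAPDH, POLR2A; bidirectional fitting relative to DMSO.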

Caspase-3 (Homo sapiens) = Caspase-3 (Homo sapiens) (UniProt P42574); test: LTEA_HepaRG_CASP3: Life Technologies and Expression Analysis (LTEA) Assay for cysteine-aspartic acid protease (CASP3) using HepaRG (AID 2283477)
Procedure, shortened: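 Read-out is CASP3 mRNA level by TaqMan qRT-PCR in human HepaRG cells after 48 h chemical exposure. Eight half-log concentrations topping at 100 uM were tested in 0.5% DMSO; gain or loss was fitted relative to DMSO.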

[10] = read-out: Cytochrome P450 (CYP24A1), CYP24A1 (gene 1591); test: LTEA_HepaRG_CYP24A1: Life Technologies and Expression Analysis (LTEA) Assay for Cytochrome P450 (CYP24A1) using HepaRG (AID 2283478)
Procedure, shortened: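 HepaRG, 48 h chemical exposure, 8-pt half-log CRC from 100 uM, 0.5% DMSO vehicle, duplicates. Endpoint: CYP24A1 mRNA by Fluidigm TaqMan qRT-PCR, normalized ACTB/GAPDH/POLR2A; gain/loss fit vs DMSO.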

[11] = read-out: Cytochrome P450 (CYP1A2), CYP1A2 (gene 1544); test: LTEA_HepaRG_CYP1A2: Life Technologies and Expression Analysis (LTEA) Assay for Cytochrome P450 (CYP1A2) using HepaRG (AID 2283479)
Procedure, shortened: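 CYP1A2 transcript induction or loss, quantified by Fluidigm qRT-PCR against three housekeeping genes, was fitted bidirectionally against 0.5% DMSO controls. Human HepaRG cells received eight half-log concentrations from 100 uM over 48 h.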

[12] = read-out: Cytochrome P450 (CYP2B6), CYP2B6 (gene 1555); test: LTEA_HepaRG_CYP2B6: Life Technologies and Expression Analysis (LTEA) Assay for Cytochrome P450 (CYP2B6) using HepaRG (AID 2283481)
Procedure, shortened: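 HepaRG cells plated 48 h, switched to serum-free induction medium, then dosed 48 h (8 points, half-log from 100 uM, 0.5% DMSO). RNA isolated; CYP2B6 expression measured by qRT-PCR; gain or loss fitted relative to DMSO.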

[13] = read-out: Cytochrome P450 2C19 (Homo sapiens) (UniProt P33261); test: LTEA_HepaRG_CYP2C19: Life Technologies and Expression Analysis (LTEA) Assay for CYP2C19 using HepaRG (AID 2283482)
Procedure, shortened: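 Transcript levels of CYP2C19 were quantified by qRT-PCR after HepaRG cells were treated for 48 hours with test chemicals up to 100 uM (eight half-log concentrations, 0.5% DMSO vehicle). Gain or loss of signal was fitted relative to DMSO.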

CYP2C8 (gene 1558) = test: LTEA_HepaRG_CYP2C8: Life Technologies and Expression Analysis (LTEA) Assay for CYP2C8 using HepaRG (AID 2283483)
Procedure, shortened: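 CYP2C8 mRNA induction or loss, by qRT-PCR normalized to ACTB/GAPDH/POLR2A, is read in HepaRG cells after 48 h treatment. Concentrations run from 100 uM down in half-log dilutions, with 0.5% DMSO as vehicle and baseline.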

CYP2C9 (gene 1559) = test: LTEA_HepaRG_CYP2C9: Life Technologies and Expression Analysis (LTEA) Assay for CYP2C9 using HepaRG (AID 2283484)
Procedure, shortened: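 Cells plated 48 h, switched to serum-free induction medium, then treated in duplicate for 48 h at eight concentrations (max 100 uM, 0.5% DMSO). RNA then analysed by qRT-PCR for CYP2C9; curves fitted in both directions relative to DMSO.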

CYP2E1 (gene 1571) = test: LTEA_HepaRG_CYP2E1: Life Technologies and Expression Analysis (LTEA) Assay for CYP2E1 using HepaRG (AID 2283485)
Procedure, shortened: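 HepaRG cells, plated 48 h, then exposed 48 h in serum-free induction medium to eight half-log concentrations from 100 uM in 0.5% DMSO, duplicate. CYP2E1 mRNA by qRT-PCR, normalized to ACTB/GAPDH/POLR2A; bidirectional fit versus DMSO.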

CYP4A11 (gene 1579) = test: LTEA_HepaRG_CYP4A11: Life Technologies and Expression Analysis (LTEA) Assay for CYP4A11 using HepaRG (AID 2283486)
Procedure, shortened: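 HepaRG, 48 h chem exposure, 8 conc (100 uM top, half-log), 0.5% DMSO vehicle; qRT-PCR readout, housekeeping-gene normalized; bidirectional curve fit vs DMSO baseline.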

[14] = read-out: cysteine-aspartic acid protease (CASP8), CASP8 (gene 841); test: LTEA_HepaRG_CASP8: Life Technologies and Expression Analysis (LTEA) Assay for cysteine-aspartic acid protease (CASP8) using HepaRG (AID 2283480)
Procedure, shortened: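 HepaRG, 48 h exposure, duplicate wells; 8 conc, half-log from 100 uM, 0.5% DMSO. Serum-free induction medium. CASP8 mRNA by TaqMan qRT-PCR, norm. ACTB/GAPDH/POLR2A; gain/loss fitted vs DMSO.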

Chain of Caspase-3 (Homo sapiens) (P42574 whole entry, looked up): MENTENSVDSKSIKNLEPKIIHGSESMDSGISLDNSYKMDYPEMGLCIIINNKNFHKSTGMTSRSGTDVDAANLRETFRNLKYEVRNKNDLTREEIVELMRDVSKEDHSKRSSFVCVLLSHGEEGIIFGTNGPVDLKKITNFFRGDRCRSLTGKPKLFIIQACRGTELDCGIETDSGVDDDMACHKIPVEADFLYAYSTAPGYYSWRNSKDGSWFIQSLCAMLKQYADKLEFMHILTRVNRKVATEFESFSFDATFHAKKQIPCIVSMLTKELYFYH
Chain of Apoptosis regulator Bcl-2 (Homo sapiens) (P10415 whole entry, looked up): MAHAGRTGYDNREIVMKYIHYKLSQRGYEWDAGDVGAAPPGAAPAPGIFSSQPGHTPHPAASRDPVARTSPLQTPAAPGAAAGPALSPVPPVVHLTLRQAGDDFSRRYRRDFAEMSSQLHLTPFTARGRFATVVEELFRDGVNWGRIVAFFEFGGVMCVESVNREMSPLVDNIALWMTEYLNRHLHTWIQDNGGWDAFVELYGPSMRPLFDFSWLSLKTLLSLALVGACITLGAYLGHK
Chain of Cytochrome P450 2C19 (Homo sapiens) (P33261 whole entry, looked up): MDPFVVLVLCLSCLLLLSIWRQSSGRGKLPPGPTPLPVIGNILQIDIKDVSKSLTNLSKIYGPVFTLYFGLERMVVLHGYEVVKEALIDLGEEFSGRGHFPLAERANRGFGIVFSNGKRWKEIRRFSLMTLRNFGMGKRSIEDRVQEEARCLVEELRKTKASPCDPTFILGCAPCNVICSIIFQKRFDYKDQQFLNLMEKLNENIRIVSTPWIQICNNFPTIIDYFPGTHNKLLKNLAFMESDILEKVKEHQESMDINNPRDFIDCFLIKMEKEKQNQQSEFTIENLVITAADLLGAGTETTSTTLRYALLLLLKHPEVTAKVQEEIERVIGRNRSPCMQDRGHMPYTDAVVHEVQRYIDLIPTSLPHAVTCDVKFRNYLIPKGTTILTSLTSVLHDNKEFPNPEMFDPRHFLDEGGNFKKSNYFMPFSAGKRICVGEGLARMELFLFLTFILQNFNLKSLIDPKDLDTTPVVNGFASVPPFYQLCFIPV

Compound: ClC(Cl)=C(c1ccc(Cl)cc1)c1ccc(Cl)cc1
- outcome [1]: inactive
- outcome [2]: inactive
- outcome [3]: inactive
- outcome [4]: inactive
- outcome [5]: inactive
- outcome [6]: inactive
- outcome (BCL2L11 (gene 10018)): inactive
- outcome [7]: inactive
- outcome [8]: inactive
- outcome [9]: inactive
- outcome (Caspase-3 (Homo sapiens)): inactive
- outcome [10]: inactive
- outcome [11]: inactive
- AC50 [12]: 1.59 µM (active)
- AC50 [13]: 7.61 µM (active)
- AC50 (CYP2C8 (gene 1558)): 3.63 µM (active)
- outcome (CYP2C9 (gene 1559)): inactive
- AC50 (CYP2E1 (gene 1571)): 50.7 µM (active)
- outcome (CYP4A11 (gene 1579)): inactive

Compound: c1cc2ccc3cccc4ccc(c1)c2c34
- outcome [1]: inactive
- outcome [2]: inactive
- outcome [3]: inactive
- outcome [4]: inactive
- outcome [5]: inactive
- outcome [6]: inactive
- outcome (BCL2L11 (gene 10018)): inactive
- outcome [7]: inactive
- outcome [8]: inactive
- outcome [9]: inactive
- outcome (Caspase-3 (Homo sapiens)): inactive
- outcome [10]: inactive
- AC50 [11]: 50 µM (active)
- AC50 [12]: 6.95 µM (active)
- AC50 [13]: 4.34 µM (active)
- AC50 (CYP2C8 (gene 1558)): 4.67 µM (active)
- outcome (CYP2C9 (gene 1559)): inactive
- AC50 (CYP2E1 (gene 1571)): 29.6 µM (active)
- outcome (CYP4A11 (gene 1579)): inactive

Compound: CCOC(=O)C(O)(c1ccc(Cl)cc1)c1ccc(Cl)cc1
- outcome [1]: inactive
- outcome [2]: inactive
- outcome [3]: inactive
- outcome [4]: inactive
- outcome [5]: inactive
- outcome [6]: inactive
- outcome (BCL2L11 (gene 10018)): inactive
- outcome [7]: inactive
- outcome [8]: inactive
- outcome [9]: inactive
- outcome (Caspase-3 (Homo sapiens)): inactive
- outcome [10]: inactive
- AC50 [11]: 66.5 µM (active)
- outcome [14]: inactive
- AC50 [12]: 69.1 µM (active)
- outcome [13]: inactive
- AC50 (CYP2C8 (gene 1558)): 21.6 µM (active)
- outcome (CYP2C9 (gene 1559)): inactive
- AC50 (CYP2E1 (gene 1571)): 30.4 µM (active)
- AC50 (CYP4A11 (gene 1579)): 20.4 µM (active)

Compound: CCCCCCCCCC[N+](C)(C)CCCCCCCCCC
- AC50 [1]: 76.4 µM (active)
- outcome [3]: inactive
- AC50 [4]: 60.3 µM (active)
- AC50 [5]: 79.1 µM (active)
- outcome [6]: inactive
- outcome (BCL2L11 (gene 10018)): inactive
- outcome [7]: inactive
- outcome [8]: inactive
- outcome [9]: inactive
- AC50 (Caspase-3 (Homo sapiens)): 75.9 µM (active)
- outcome [10]: inactive
- outcome [11]: inactive
- outcome [14]: inactive
- outcome [12]: inactive
- outcome [13]: inactive
- outcome (CYP2C8 (gene 1558)): inactive
- AC50 (CYP2C9 (gene 1559)): 60 µM (active)
- outcome (CYP2E1 (gene 1571)): inactive
- AC50 (CYP4A11 (gene 1579)): 26.3 µM (active)

Compound: CC(C)(O)C(=O)Nc1ccc([N+](=O)[O-])c(C(F)(F)F)c1
- outcome [1]: inactive
- AC50 [3]: 0.0265 µM (active)
- outcome [4]: inactive
- outcome [5]: inactive
- outcome [6]: inactive
- AC50 (BCL2L11 (gene 10018)): 0.0415 µM (active)
- AC50 [7]: 0.0349 µM (active)
- outcome [8]: inactive
- AC50 [9]: 0.0296 µM (active)
- outcome (Caspase-3 (Homo sapiens)): inactive
- outcome [10]: inactive
- AC50 [11]: 0.0406 µM (active)
- AC50 [12]: 44.3 µM (active)
- outcome [13]: inactive
- outcome (CYP2C8 (gene 1558)): inactive
- outcome (CYP2C9 (gene 1559)): inactive
- AC50 (CYP2E1 (gene 1571)): 37.1 µM (active)
- AC50 (CYP4A11 (gene 1579)): 42 µM (active)
